Source: PubChem (National Center for Advancing Translational Sciences (NCATS))
Vaccinia Venus = vaccinia inhibition (Venus reporter) | Vaccinia virus Venus reporter expression, fluorescence | Potency, µM (series often up to 36.5 µM), actives largely listed as inhibitors | actives 0.46% (n = 330,000) | AID 720580; calls by dose curve; tested in A549 cells; also: nearly all actives have a fitted effect of over 30% in size
HCMV antiviral = inhibitors of human cytomegalovirus | HFF cells, HCMV-luciferase reporter, 72 h; hits give low values | activity change, negative = inhibition, % at 57.5 µM | actives 4.5% (n = 410,000); in the data active = activity change below about -60%; inconclusive = no clear call, values can overlap the other calls; inactive = above about -39%
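Two compound doses tested in HFFs infected with HCMV-luciferase, MOI 1 PFU/cell, 72 h at 37C. Lysate luminescence read with OneGlo; data normalized against buffer-only and 10uM Salinomycin inhibitor controls.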
FMDV antiviral = antivirals against foot and mouth disease virus; FMDV antiviral cell-based qHTS; actives 1.2% (n = 410,000); Potency, µM (titrated, usually from 57.9 µM), most hits filed as inhibitors; calls by dose curve; tested in HEK293T cells; also: read-out not given here; nearly all actives have a fitted effect of over 45% in size
Vaccinia mCherry = vaccinia inhibition (mCherry reporter); Vaccinia virus mCherry reporter infection, fluorescence; Potency, µM (top dose mostly 36.5 µM), hits mostly inhibitors; actives 0.63% (n = 310,000); AID 720579; calls by dose curve; tested in A549 cells; also: nearly all actives have a fitted effect of over 35% in size
HCV inhibitor = HCV inhibition. Huh7.5.1 HCVcc-Cre infection, luciferase reporter, 44 h. Potency, µM (highest dose often 41.8 µM), hits mostly inhibitors. actives 3.4% (n = 340,000). AID 651820; active = well fitted inhibition curve with a large enough effect; inconclusive = small, poorly fitted or top-dose-only effect, or another doubt; inactive = no such curve, though single readings can be large or run the other way
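Reporter virus HCVcc-Cre (~0.5 moi) infects cells exposed to compound; seeding density 1,000 cells/well with 4 h settling beforehand. Luminescence, 15 sec read, taken 44 h post-infection following a 15 min RT substrate incubation.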
Numbers stand for hits; 0 = inactive; ? = inconclusive; - = no result shown; [ ] = dose if it differs, or a comment. Most compounds without a hit are left out; they make up all but 7.3% or so of the library.

SMILES | Vaccinia Venus | HCMV antiviral | FMDV antiviral | Vaccinia mCherry | HCV inhibitor
COC(=O)c1ccc2c(=O)n(Cc3ccc(C(=O)NC(C)C)cc3)c(=S)[nH]c2c1 | 0 | 0 | 0 | 0 | 7.9µM
Nc1c(C(=O)N2CCOCC2)sc2nc3c(cc12)CCCC3 | 0 | ? | 11µM | 0 | 0
O=C(NCCCN1CCCCC1)c1cc(Sc2ccc(Cl)cc2)nc2ccccc12 | 0 | -70.7 | 0 | 0 | -
COCCNC(=O)CSc1c2c(nc3cc(Cl)ccc13)CCCC2 | 0 | 0 | ? | 0 | -
CN=c1scc(-c2ccccc2F)n1/N=C/c1ccc[nH]1 | 0 | -99 | 126µM | 0 | 0
CCCN1CCN(CCCNC(=O)c2ccc3c(Cl)c4c(nc3c2)CCCC4)CC1 | - | 0 | 0 | - | ?
CO/N=C\CC(=O)Nc1ccc(Oc2ccccc2)cc1 | 0 | -70 | 0 | ? | 0
CN(C(=O)Nc1ccc(Cl)cc1Cl)[C@H]1c2cc(Br)ccc2OC[C@H]1CO | - | 0 | ? | - | 13µM
O=C(NC1CC1)c1ccc2c(Cl)c3c(nc2c1)CCCC3 | - | -61.7 | 0 | - | 0
N#Cc1cnn(-c2nc(SCc3ccccc3)nc3sc4c(c23)CCCC4)c1N | - | -101 | 0 | - | 0
Cc1cccc2cc3c(N)c(C(=O)Nc4ccc(N5CCOCC5)cc4)sc3nc12 | 0 | 0 | - | 0 | 4µM
Cc1ccc(NC(=O)CN2CCN(C(=O)C3CC3)CC2)c(F)c1 | 0 | 0 | 0 | 0 | -
C[C@]12N[C@@H](Cc3ccccc31)c1ccccc12 | - | - | 0 | - | -
C[C@H](NS(=O)(=O)OCC(Cl)(Cl)Cl)C1CC1c1ccccc1 (some centres not stated) | ? | ? | 0 | ? | 0[8.37 µM]
Cc1cccc(-n2c(/C=C/c3cn(C)c4ccccc34)nc3ccccc3c2=O)c1 | 0 | 0 | ? | 0 | -
CC(CNC(=O)Cn1ccc2cc(S(=O)(=O)N3CCCCC3)ccc21)c1ccccc1 (configuration not stated) | 0 | 0 | 0 | 0 | -
CCN(CC)CCCNC(=O)c1ccc2c(Cl)c3c(nc2c1)CCCC3 | 0 | -88.2 | 0 | 0 | ?
Cc1c(C(=O)N2CCC2)oc2c(F)cccc12 | 0 | 0 | 0 | 0 | 0
CC(C)c1nc(N2CCN(C(=O)c3ccccc3)CC2)c(C#N)c2c1COC(C)(C)C2 | 0 | 0 | 0 | 0 | ?
COc1ccc(NC(=O)c2oc3ccccc3c2NC(=O)Cc2cccs2)cc1 | 0 | 0 | 0 | 0 | -
CC(C)CN1CCNC(=O)C1CC(=O)NCCc1ccc(C(F)(F)F)cc1 (configuration not stated) | 0 | -101 | 0 | 0 | 0
Cc1ccc(C)c2nc3sc(C(=O)N4CCOCC4)c(N)c3cc12 | 0 | 0 | 0 | 0 | ?
O=c1[nH]c2ccccc2n1C1CCN(C(c2ccccc2)c2nnnn2-c2ccc3c(c2)OCCO3)CC1 (configuration not stated) | 0 | -86.3 | 0 | 0 | -
CCOc1ccc(OCC)c(NC(=O)CSc2nc3c(c(=O)n(C)c(=O)n3C)n2CC)c1 | 0 | 0 | ? | 0 | ?
Cc1ccc(N2CCN(c3c(CN4CCCC4)c(=O)oc4ccccc34)CC2)c(C)c1 | 0 | 0 | 0 | 0 | -
SMILES | Vaccinia Venus | HCMV antiviral | FMDV antiviral | Vaccinia mCherry | HCV inhibitor
COc1ccc(C2=C3C(=O)OCC3Cc3ncn(Cc4ccccc4)c32)cc1 (configuration not stated) | 0 | -76 | 0 | 0 | 0
O=S1(=O)CCSC[C@@H](CN2CCCC2)N1 | - | 0 | - | - | -
CN(C)C(CNC(=O)c1cc2ccccc2o1)c1ccco1 (configuration not stated) | - | 0 | 0 | - | 0
CCN(CC)CCNC(=O)CSc1c2c(nc3cc(Cl)ccc13)CCCC2 | 0 | -99.1 | ? | 0 | 10µM
Cc1cccc(OCC(=O)Nc2ccc3nc(Nc4cccc(C(F)(F)F)c4)cc(C)c3c2)c1 | 0 | 0 | 0 | 0 | -
COc1ccc(OC)c2c(=O)cc(C(=O)O)[nH]c12 | 0 | 0 | 0 | 0 | 0
CCc1ccc(OCC(=O)N(Cc2ccc(C)o2)C2CCS(=O)(=O)C2)cc1 (configuration not stated) | 0 | 0 | 0 | 0 | -
Cc1cc2c3c([nH]c2cc1S(=O)(=O)N1CCC2(CC1)OCCO2)CCCC3=O | - | ? | 0 | - | 22µM
CSCCC(c1nnnn1-c1ccc2c(c1)OCCO2)N1CCC(n2c(=O)[nH]c3ccccc32)CC1 (configuration not stated) | 0 | -71.5 | 0 | 0 | -
Cc1c(C(=O)N2CCCCC2CCN2CCCC2=O)oc2c(F)cccc12 (configuration not stated) | 0 | -63 | 0 | 0 | 0
O=C(NCc1cccc(Cl)c1)c1ccc2c(Cl)c3c(nc2c1)CCCC3 | 0 | -78.2 | 0 | 0 | -
COc1ccc(CCn2c(=S)[nH]c(=O)c3cccnc32)cc1OC | 0 | - | - | 0 | -
O=c1[nH]c2ccccc2n1C1CCN(C(c2nnnn2-c2ccc3c(c2)OCCO3)C2CC2)CC1 (configuration not stated) | 0 | ? | 0 | 0 | -
C[C@H](N=C(NC#N)Nc1ccncc1)C(C)(C)C | - | - | 0 | - | -
CCC(c1nnnn1-c1ccc2c(c1)OCCO2)N1CCC(n2c(=O)[nH]c3ccccc32)CC1 (configuration not stated) | 0 | ? | ? | 0 | -
CC(=O)Nc1ccc(N2CCCC(C)C2)c([N+](=O)[O-])c1 (configuration not stated) | 0 | ? | 0 | ? | 3.2µM
CCCOc1ccc(C(=O)Nc2ccc(S(=O)(=O)N3C[C@@H]4C[C@@H](C3)c3cccc(=O)n3C4)cc2)cc1 | ? | 0 | 0 | ? | 3.16µM
C=CCn1c(SCc2ccc(C(=O)Nc3nccs3)cc2)nnc1-c1ccc(C)c(Cl)c1 | ? | -94.3 | 28.2µM | ? | 8.91µM
CC1=CC(C)(C)N2C(=O)C3(SCC(=O)N3c3ccc(F)cc3)c3cc(C)cc1c32 (configuration not stated) | - | -67 | 18µM | - | ?
Cc1ccc(C(=O)c2cc([N+](=O)[O-])ccc2N2CCCCC2)cc1 | ? | -85 | 0 | ? | 0
COc1cc(C)c2occ(/C(C)=N\O)c2c1 | - | 0 | 0 | - | 8.91µM
COc1ccc(S(=O)(=O)N2CC3CC(C2)c2cccc(=O)n2C3)cc1 (configuration not stated) | 0 | -65.2 | 0 | 0 | 0
Cc1cc(Nc2cccc(Cl)c2)nc2ccc(NC(=O)c3cccc(N(C)C)c3)cc12 | 0 | 0 | 0 | 0 | -
CC1CCCN(c2ccc([N+](=O)[O-])cc2C(=O)c2ccccc2)C1 (configuration not stated) | - | -74 | ? | - | 0
CCOc1ccc(OCC)c(NC(=O)CSc2nc3c(c(=O)n(C)c(=O)n3C)n2C(C)C)c1 | 0 | -63 | - | 0 | 10µM
SMILES | Vaccinia Venus | HCMV antiviral | FMDV antiviral | Vaccinia mCherry | HCV inhibitor
COCCCNc1nc(SCc2ccccc2)nc2sc3c(c12)CCC3 | - | ? | 0 | - | ?
O=c1c2ccccc2[nH]c(=S)n1-c1ccc(Br)cc1 | 0 | 0 | 0 | 0 | 0
COc1ccc(OC)c2c(C)c(C)[nH]c12 | 0 | 0 | 0 | 0 | 10µM
CCOc1ccccc1N(C)C(=O)c1sc2nc3n(c(=O)c2c1C)CCCC3 | 0 | 0 | 0 | 0 | -
CC1CCN(CC(CS(=O)(=O)c2ccc([N+](=O)[O-])cc2)N2CCC(C)CC2)CC1 (configuration not stated) | ? | -62.3 | 28.2µM | ? | 5.01µM
Cc1cc(N(C)Cc2ccccc2)n2nc(-c3ccc(C(C)(C)C)cc3)nc2n1 | 0 | ? | 0 | 0 | -
